Laboratory results published in PubChem BioAssay (NCI).
The panel holds about 83,000 compounds, 20% with a hit somewhere; the sample as a whole holds those more often.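 Treatment: one concentration, 48 hours, 96-well format. Scoring: percent growth, with anything below 10 considered active.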 Values without a mark were called inactive. Activity calls are given as the source filed them.

Assays:
Assay in all cases: NCI-60 one-dose screen, 48 h (100 = growth as untreated, 0 = no growth, -100 = all killed)
Settings in all cases: 10 µM unless noted
[1] = test system: SR leukemia
[2] = test system: RPMI-8226 leukemia
[3] = test system: OVCAR-8 ovarian
[4] = test system: OVCAR-5 ovarian
[5] = test system: OVCAR-4 ovarian
[6] = test system: SK-OV-3 ovarian
[7] = test system: IGROV1 ovarian
[8] = test system: OVCAR-3 ovarian
[9] = test system: HS 578T breast
[10] = test system: NCI/ADR-RES ovarian

Structure (SMILES)	growth [1]	growth [2]	growth [3] [%]	growth [4] [%]	growth [5] [%]	growth [6]	growth [7] [%]	growth [8]	growth [9] [%]	growth [10]
O=C(Nc1ccccc1Cl)c1c[nH]c(=O)c(-c2ccc(N3CCCOC4(CC4)C3)cc2)c1	39.6%	21.2%	58.3	87	44.3	74.6%	85.7	64.5%	87.3	60.6%
C=C1C(=O)O[C@H]2[C@H]1CC/C(COC(=O)n1ccnc1C)=C\CC[C@@]1(C)O[C@@H]21	86.6%	100%	91.4	101	99.3	85.4%	97.7	73.7%	98	96.3%
CC(C)CNCC(=O)Nc1ccc(Cc2ccc(NC(=O)CNCC(C)C)cc2)cc1	6.24% (active)	32.8%	62.1	72.8	71.6	84.1%	47.2	74.5%	65.1	78.2%
NS(=O)(=O)c1ccc(CCN2C(=O)/C(=C\c3ccc(Cl)cc3)C=C2c2ccc(Oc3ccccc3)cc2)cc1	45.9%	60.4%	71.4	76.7	87.5	93%	78.8	81.3%	98.8	78.3%
COc1ccc(Cl)cc1NC(=O)c1cc2c([nH]1)-c1nc(NC(=O)C(C)C)sc1CC2	77.9%	93.7%	107	128	109	78.1%	77.1	103%	93.4	93.9%
Nc1ncnc2c1c(-c1ccc(Oc3ccccc3)cc1)nn2C[C@H]1SSC[C@@H]1O	-49.4% (active)	46.2%	79.4	82.1	47.2	1.91% (active)	22	-62.4% (active)	68.3	76.5%
O=C(Nc1ccc(F)cc1)Nc1ccc(Br)c(C(F)(F)F)c1	13.8%	-29.7% (active)	11.4	30.2	22.5	-8.74% (active)	25.7	11.9%	35.4	1.19% (active)
Nc1ncnc2c1ncn2C1OC(COC(c2ccccc2)(c2ccccc2)c2ccccc2)C(O)C1O (stereo not given)	89.6%	82.1%	96.7	85.7	95.2	123%	107	106%	84.1	89.2%
Cc1ccn2cc(Cc3cc(=O)oc4c3ccc3ccccc34)c(=O)nc2c1	92.7%	93.3%	100	102	101	90.1%	97	104%	95.2	105%
COc1ccc(Cl)cc1NC(=O)c1cc2c([nH]1)-c1nc(NC(=O)C(C)(C)C)sc1CC2	28.2%	83.8%	26.8	108	57	82.1%	65.3	32.8%	44	40.9%
COc1ccc(/C=N/C2=NNC(C)(c3ccccc3O)N2C(Cc2c[nH]c3ccccc23)C(=O)O)cc1 (stereo not given)	6.53% (active)	-15.2% (active)	17.1	69.4	33.3	46.8%	16.7	30%	51.7	34.9%
COc1ccc(/C=C2/C(=O)Nc3cc(Cl)c(-c4csc(N)n4)cc32)cc1	18.4%	39.3%	61.8	85	70.1	48.5%	56.1	17%	45.7	32.2%
CC(=O)c1cc2c(N)c(C(=O)Nc3cccc(Cl)c3)sc2nc1C	66.1%	76.7%	83.5	113	84.3	51.3%	92.3	92.8%	83.2	79.5%
